According to PubChem BioAssay AID624040 (The Scripps Research Institute Molecular Screening Center, 2012):
Screen size: about 360,000 compounds; about 2,100 (0.58%) were called active. The list comes from a sample in which actives are over-represented; it also holds similar structures and randomly drawn compounds. A number with no mark means an inactive call.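 The calls were made as follows: active = inhibition above a per-plate cutoff, the mean of that plate's test compounds plus 3 SD (cut at about 27% in these data); inactive = the rest.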

The compounds below were run against Muscarinic acetylcholine receptor M5 (Homo sapiens) (UniProt P08912) (assay: human M5 muscarinic receptor antagonists, primary screen, CHO cells, Fluo-8 calcium fluorescence (AID 624040;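 also: 0% = acetylcholine EC80 with DMSO and 100% = DMSO without agonist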)). Details: CHO-hM5 cells, ACh EC80, at 3 µM, stronger effect = higher value.
Chain of Muscarinic acetylcholine receptor M5 (Homo sapiens) (P08912 whole entry, looked up): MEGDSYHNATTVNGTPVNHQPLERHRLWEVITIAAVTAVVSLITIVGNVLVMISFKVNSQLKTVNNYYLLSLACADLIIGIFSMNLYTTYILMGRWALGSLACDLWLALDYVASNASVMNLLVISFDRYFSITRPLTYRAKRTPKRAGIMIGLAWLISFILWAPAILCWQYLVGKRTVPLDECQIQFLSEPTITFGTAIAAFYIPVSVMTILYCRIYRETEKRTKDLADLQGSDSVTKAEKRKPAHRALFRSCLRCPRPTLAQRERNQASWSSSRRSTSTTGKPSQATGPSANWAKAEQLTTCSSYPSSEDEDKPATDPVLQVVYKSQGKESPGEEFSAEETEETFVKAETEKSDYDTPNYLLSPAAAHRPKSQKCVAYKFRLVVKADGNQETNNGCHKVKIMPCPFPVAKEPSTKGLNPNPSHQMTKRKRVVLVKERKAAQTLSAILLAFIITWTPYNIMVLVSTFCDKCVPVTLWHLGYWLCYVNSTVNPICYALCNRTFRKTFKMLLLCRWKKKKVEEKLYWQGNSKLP
For `C=C(C)c1cccc(C(C)(C)NC(=O)N2CCN(c3ncccn3)CC2)c1`, the inhibition was 4.22%. Work on `C=C(C)c1cccc(C(C)(C)NC(=O)NC2CCCC2)c1` yielded an inhibition of -4.91%. `C=C(C)c1cccc(C(C)(C)NC(=O)NCCN(CC)CC)c1` was tested, and the inhibition was 52.3% (active). With `CC(=O)N1CC(=O)N(CC(=O)Nc2ccc(Br)cc2)C1=S` the inhibition was 15.7%. `Cc1ccc(S(=O)(=O)N(C)CC(=O)NCC(c2ccc(F)cc2)N2CCOCC2)cc1` (stereo not drawn) was tested, and the inhibition was 4.43%. `Cc1ccc(NC(=S)N2CCN(c3ncccn3)CC2)cc1C` gave an inhibition of 0.78%. `O=C(c1c(F)cccc1F)N1CCN(S(=O)(=O)c2ccc3c(c2)OCCO3)CC1` gave an inhibition of 15.2%. Compound `O=C(c1ccc(Cl)nc1)N1CCN(S(=O)(=O)c2ccc3c(c2)OCCO3)CC1` has an inhibition of 8.5%. For `O=C(c1c(F)cccc1Cl)N1CCN(S(=O)(=O)c2ccc3c(c2)OCCCO3)CC1`, the inhibition was 32.7% (active). Work on `Nc1nonc1-n1nnc(C(=O)N/N=C/c2ccc(Cl)cc2)c1-c1ccc2c(c1)OCO2` yielded an inhibition of 4.23%. `Cc1ccccc1C(OCC(O)CN1CCCCC1CCO)c1ccccc1` (stereo not drawn) was tested, and the inhibition was 1.17%. With `Cc1ccccc1C(OCCN(C)C)C1CCCCC1` (stereo not drawn) the inhibition was 98.7% (active). In the case of `CN(C)CCOC1c2ccccc2-c2ccccc21`, the inhibition is reported as 9.21%. Compound `Cc1ccc(S(=O)(=O)N2CCN(C(=O)CCC(=O)NC3CCCc4ccccc43)CC2)cc1` (stereo not drawn) has an inhibition of 1.42%. `CCOc1ccc(C(=O)N(Cc2ccc(N(C)C)cc2)C2CCS(=O)(=O)C2)cc1` (stereo not drawn) gave an inhibition of -0.33%. `Cc1noc(C)c1CSc1nnc2ccc3ccccc3n12` was tested, and the inhibition was 31.2% (active). For `C=CCNC(=O)c1ccccc1SCc1c(C)noc1C`, the inhibition was -3.18%. `Cc1noc(C)c1CSCC(=O)Nc1nc2ccc(Oc3ccccc3)cc2s1` showed an inhibition of -2.14%. For `CC(C)(C)c1cnnn1-c1ccc([N+](=O)[O-])cc1`, the inhibition was -0.77%. For `CC1(C)C=C2[C@H]3CC[C@@H]4[C@@]5(C)CCC(=O)C(C)(C)[C@@H]5CC[C@@]4(C)[C@]3(C)CC[C@@]2(C(=O)O)CC1`, the inhibition was 0.2%. Compound `COc1cc2c(cc1OC)C(C(=O)Nc1cc(C)c(OC)c(C)c1)CC(=O)N2` (stereo not drawn) has an inhibition of -6.29%. In the case of `CC(=O)Nc1ccc(N2C(=O)CCC2=O)cc1C`, the inhibition is reported as 0.14%. `CCC(=O)Nc1cc(C(F)(F)F)ccc1N1CCCC1` showed an inhibition of 4.4%. With `O=C(CSc1nc2ccccc2o1)N1c2ccccc2Sc2ccc(Cl)cc21` the inhibition was -5.39%. With `O=C(CN1CCCCC1)N1c2ccccc2Sc2ccc(C(F)(F)F)cc21` the inhibition was 98.8% (active). In the case of `O=C(CN1C(=O)/C(=C\c2ccc(C(F)(F)F)cc2)Sc2ccccc21)NCc1ccco1`, the inhibition is reported as 18.4%. For `O=C(CN1CCCCCC1)N1c2ccccc2Sc2ccc(C(F)(F)F)cc21`, the inhibition was 98.4% (active). `O=C(CN1CCCCCC1)Nc1ccc(Cl)cc1F` was tested, and the inhibition was 7.56%.
